# Laboratory results from PubChem BioAssay AID1345083 (National Center for Advancing Translational Sciences (NCATS), 2018).
# Among all 94,000 compounds or so, about 6,200 (6.6%) were called active. About 31% were inconclusive and are not listed. Calls follow the shape of the dose curve; as a rule, active = well fitted inhibition curve with a large enough effect; inconclusive = small, poorly fitted or top-dose-only effect; inactive = flat fitted curve, though single readings scatter. This excerpt belongs to a sample that is enriched for actives.
# Assay: Cytotoxic Profiling in HEK 293 Cell Line of Diverse Libraries Using Quantitative High-Throughput Screening; also: nearly all actives have a fitted effect of over 60% in size
# Details: HEK 293 viability, ATP luminescence (CellTiter-Glo), 48-72 h; series mostly up to 115 µM; activity change, negative = cytotoxicity: at the top concentration
# Method in brief: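 Cytotoxicity was scored by loss of ATP-coupled luminescence (CellTiter-Glo) in HEK 293 cells. Compound treatment ran 48 or 72 hr at 37 degree Celsius, 5% CO2, 95% humidity.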
# % is scaled to controls: 0 for no effect and ±100 for the full control effect; potency is read from the fitted curve at half-maximal effect.
Structure (SMILES),Potency,"activity change, negative = cytotoxicity",outcome
Cc1ccc(OCc2nc(C3CCN(C(=O)c4noc(C)c4CN4CCCCC4)CC3)no2)cc1,31.6 µM (active),–,–
CC1Oc2ccc(NC(=O)c3ccc([N+](=O)[O-])cc3)cc2CN(Cc2ccccc2)C1=O (stereo unspecified),31.6 µM (active),–,–
O=C(Cn1nc2n(c1=O)CCCCC2)N1CCc2ccccc21,–,12.5% (inactive),–
O=C(Nc1cccnc1)O[C@H]1COCCN(c2nc3ccccc3s2)C1,–,-19% [at 172 µM] (inactive),–
O=C(Nc1cnc(-c2cccc(Cl)c2)nc1)c1ccc(F)cc1,44.7 µM (active),–,–
O=C(c1ccccc1)N1CCOc2ccc(CN3CCc4ccccc4C3)cc2C1,44.7 µM (active),–,–
CC1=C[C@@H](CNC(C)C)[C@H](C(C)C)C[C@H]1Cc1nnc(-c2ccc(N(C)C)cc2)o1,31.6 µM (active),–,–
COc1cc(SC)ccc1C(=O)N[C@@H]1C=C(C(=O)N[C@H](Cc2ccccc2)C(N)=O)C[C@@H](O)[C@@H]1O,–,-6.4% (inactive),–
O=C(NCCc1nc(-c2ccccc2)cs1)C1NCCc2[nH]cnc21 (stereo unspecified),–,1.73% (inactive),–
CCN1CCCCC12Cc1ccccc1CN(S(C)(=O)=O)C2 (stereo unspecified),–,–,inactive
CCC(C)N1CCN(C(=O)CCc2ccc3c(c2)CN(C(=O)NC(C)C)CCO3)CC1 (stereo unspecified),–,-4.09% (inactive),–
COc1ccc(NC(=O)N2CCCC(Cc3noc(-c4ccccc4)n3)C2)cc1 (stereo unspecified),35.5 µM (active),–,–
O=C(Cc1cccc(Cl)c1)N1CCC2(CC1)CN[S+](=O)([O-])c1cccnc1O2,–,4.98% (inactive),–
CC1(C(=O)N2CCc3ccccc3C2)CCOCC1,–,–,inactive [at 230 µM]
O=C(Nc1ccc(Cl)cc1)C1CCN(C(=O)c2ncn3c2COC(c2ccc(F)cc2)C3)CC1 (stereo unspecified),–,-27.3% (inactive),–
CN(c1ccccc1)c1cc(=O)c2ccnc(Nc3cccc([S+](C)(=O)[O-])c3)c2o1,100 µM (active),–,–

Structure (SMILES),Potency,"activity change, negative = cytotoxicity",outcome
CN1CCN(c2nc3c(c(=O)[nH]2)CCN(Cc2cccc4[nH]ccc24)CC3)CC1,–,-15.9% (inactive),–
CNC(=O)c1cc(C)nc2onc(C3CCN(C(=O)c4ccc(C(F)(F)F)cc4)C3)c12 (stereo unspecified),–,-23.2% (inactive),–
CNC(=O)c1cc(C2CC2)nc2c1c(C1CCN(C(=O)C(C)C)C1)nn2C (stereo unspecified),–,-22% (inactive),–
CCOc1ncccc1C(=O)N1CCN(Cc2ccccc2)CC(O)C1 (stereo unspecified),–,-16.2% (inactive),–
O=C1CC(c2nc(-c3ccc4nc[nH]c4c3)no2)CN1Cc1ccncc1 (stereo unspecified),–,1.22% (inactive),–
CN(Cc1ccc(-c2ccccc2)cc1)C(=O)c1ccccc1F,89.1 µM (active),–,–
O=C(Cn1nc2c(cc1=O)CCCC2)Nc1nc(-c2ccc3c(c2)OCCCO3)cs1,–,1.44% (inactive),–
Cc1ncccc1C(=O)N1CCC2(CC1)CC(CO)N(C(=O)c1ccccc1)C2 (stereo unspecified),–,-21.8% (inactive),–
Cc1cc(C(=O)N2CCC(N3C(=O)C(OCC4CC4)C34CCOCC4)CC2)nn1C (stereo unspecified),–,-6.69% (inactive),–
Cn1cc(-c2ccsc2)c2nc(CN3CCNC(=O)C3)cn2c1=O,–,-1.38% [at 172 µM] (inactive),–
CNC(=O)C(C)(C)N1CCC[C@H]1C(=O)N(C)Cc1ccccc1,–,-29.2% [at 172 µM] (inactive),–
CC(=O)c1cc(CN2CCN(c3nnc(C(F)(F)F)s3)CC2)cs1,–,-31.2% (inactive),–
COCc1ccc2c(c1)c(OC(C)(C)C(=O)NC1CCC(O)CC1)nn2Cc1cccnc1 (stereo unspecified),–,-3.5% (inactive),–
Cc1ccccc1CNC(=O)C1CCCN(Cc2cccnc2)CCC(=O)NCC1 (stereo unspecified),–,-7% (inactive),–
COc1cccc(CN2CCN(c3ncccc3Cl)CC2CCO)c1 (stereo unspecified),–,-18.9% (inactive),–
